KAT2A inh = inhibitors of human GCN5L2 histone acetyltransferase. hit rate 0.21% among 390,000. GCN5L2 HAT assay, ThioGlo1 CoA-SH fluorescence. Potency, µM (doses to about 58.9 µM), for inactives: at the highest dose activity change, negative = inhibition, hits mostly inhibitors. AID 504327. Q92830
Target sequence (Q92830 whole entry, looked up): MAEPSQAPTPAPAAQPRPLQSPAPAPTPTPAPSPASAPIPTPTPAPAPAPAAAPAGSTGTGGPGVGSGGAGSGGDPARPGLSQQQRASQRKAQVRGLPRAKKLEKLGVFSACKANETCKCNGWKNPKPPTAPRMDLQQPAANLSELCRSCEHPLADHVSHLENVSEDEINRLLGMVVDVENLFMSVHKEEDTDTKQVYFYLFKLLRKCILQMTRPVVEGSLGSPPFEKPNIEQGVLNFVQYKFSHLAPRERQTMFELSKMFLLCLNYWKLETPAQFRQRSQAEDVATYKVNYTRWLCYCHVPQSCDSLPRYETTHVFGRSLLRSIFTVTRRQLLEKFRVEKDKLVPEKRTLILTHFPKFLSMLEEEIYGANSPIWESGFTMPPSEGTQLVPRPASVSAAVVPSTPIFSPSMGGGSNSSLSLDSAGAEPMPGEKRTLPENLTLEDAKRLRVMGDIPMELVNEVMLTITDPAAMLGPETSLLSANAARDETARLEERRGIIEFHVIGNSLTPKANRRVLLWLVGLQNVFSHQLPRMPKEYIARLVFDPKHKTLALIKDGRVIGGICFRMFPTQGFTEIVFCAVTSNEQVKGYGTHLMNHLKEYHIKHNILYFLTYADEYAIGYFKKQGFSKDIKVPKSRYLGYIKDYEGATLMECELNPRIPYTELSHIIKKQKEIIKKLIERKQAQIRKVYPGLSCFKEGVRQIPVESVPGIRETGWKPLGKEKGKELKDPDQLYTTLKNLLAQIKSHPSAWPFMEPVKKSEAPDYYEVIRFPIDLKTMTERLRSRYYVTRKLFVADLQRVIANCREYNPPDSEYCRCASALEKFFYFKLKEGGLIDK
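Free CoA generated was detected with ThioGlo1 (50uM) fluorescence at Ex340nm/Em540nm, read immediately and after 20 min at room temperature. Enzyme, 20 nM in HEPES pH 7.5 buffer, saw compounds 15 min before adding 75uM H3(1-25) peptide and 70uM acetyl-CoA.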
PLK1 PBD inh = PLK1 (human) polo-box domain binding inhibition; Plk1 PBD binding of FITC phosphopeptide, fluorescence polarization; AID 720504; hit rate 2.8% among 360,000; Potency, µM, inactives show max response, negative = inhibition, most hits filed as inhibitors; also: series mostly up to about 57 µM; nearly all actives have a fitted effect of over 65% in size
TDP1 cell noCPT = qHTS for Inhibitors of human tyrosyl-DNA phosphodiesterase 1 (TDP1): qHTS in cells in absence of CPT | DT40 Tdp1-/- hTDP1 cells, no CPT, ATP luminescence, 48 h | Potency, µM (top dose mostly 46.2 µM), inactives show top-dose activity change, negative = growth inhibition, most hits filed as inhibitors | hit rate 15% among 420,000 | AID 686978, 2013; also: nearly all actives have a fitted effect of over 55% in size
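A cellular qHTS used chicken DT40 cells lacking endogenous Tdp1 but carrying stably transfected human TDP1. Compounds were applied without camptothecin, and cell growth kinetics were judged by ATP-dependent luminescence after ≥48 hr.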
TDP1 inh = blocks human tyrosyl-DNA phosphodiesterase 1 | AID 485290 | hit rate 0.28% among 350,000 | Potency, µM (top dose mostly 130 µM), inactives show at the highest dose activity change, negative = inhibition, hits mostly inhibitors | recombinant TDP1, AlphaScreen DNA substrate cleavage | Q9NUW8; also: nearly all actives have a fitted effect of over 40% in size
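Tdp1 1 nM final; 15 min RT w/ cpd; substrate 15 nM, 5 min; beads 10 ug/ml, 10 min; AlphaScreen read. Neg ctrl: no enzyme.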
DT40 TDP1 CPT = growth inhibition of DT40 Tdp1-/-;hTDP1 cells with camptothecin (screen for TDP1 inhibitors); AID 686979; Potency, µM (top dose mostly 46.2 µM), without a hit: top-dose activity change, negative = growth inhibition, hits mostly inhibitors; hit rate 12% among 420,000; chicken DT40 Tdp1-/-;hTDP1 cells + 20 nM CPT, ATP luminescence, 48 h; also: nearly all actives have a fitted effect of over 55% in size
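Chicken DT40 Tdp1-/- cells stably complemented with human TDP1 were seeded at 400 cells/well in medium containing 20 nM camptothecin, exposed to pin-transferred compounds, and grown at 37 °C for at least 48 hr. Viability was read as ATP luminescence.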
VDR inhibitor = inhibitors of human vitamin D receptor | P11473 | VDR-SRC2-3 peptide fluorescence polarization, 2 h | Potency, µM, for inactives: max response, negative = inhibition, usual class: inhibitors | hit rate 0.93% among 400,000 | AID 504847
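Fluorescence polarization assay of small-molecule disruption of VDR binding to coregulator peptide SRC2-3. Compounds and controls pin-transferred, then read after 2 h incubation at ambient room temperature.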
* marks the source's active call; other numbers are inactive results; ? = inconclusive; · = not tested or not shown; [ ] = another dose, or the depositor's remark. In the library only some 18% were active in any assay of this set; here they are far more common. Calls follow the shape of the dose curve; as a rule, active = well fitted curve in the direction sought with a large enough effect; inconclusive = small, poorly fitted or top-dose-only effect, or another doubt; inactive = no such curve, though single readings can be large; an effect the other way counts as inactive or inconclusive. % is scaled to controls: 0 for no effect and ±100 for the full control effect; potency is read from the fitted curve at half-maximal effect.

SMILES	KAT2A inh	PLK1 PBD inh	TDP1 cell noCPT	TDP1 inh	DT40 TDP1 CPT	VDR inhibitor
CS(=O)(=O)N(Cc1ccc(F)cc1)Cc1nc2ccccc2c(=O)[nH]1	-20.1%	-16.4%	1.6%	7.3%	2.5%	3.5%
Cc1ccc(O)c(C=Nc2cc(C)ccc2O)c1	-3.0%	-8.9%	5.17µM*	8.0%	5.8µM*	13.4%
COc1cc(CNc2ccc(S(N)(=O)=O)cc2)ccc1OCC(=O)NC1CCCCC1	-3.8%	-3.9%	-20.3%	0.0%	-0.7%	6.4%
COc1ccc(C=NNC(=O)c2ccccc2NS(=O)(=O)c2cccs2)cc1O	-7.7%	-9.5%	-4.9%	1.2%	-2.4%	-1.1%
Cc1ccc2oc(=O)cc(CN3CCN(Cc4ccccc4)CC3)c2c1	-18.5%	1.0%	-9.2%	·	-21.8%	13.7%
Cc1cc(SCC(=O)N/N=C/c2ccc(O)c(O)c2)c(C)cc1Br	-2.1%	-13.5%	16.4µM*	5.6%	20.6µM*	0.0%
COc1ccc(S(=O)(=O)NC2CCN(Cc3ccccc3)CC2)cc1NC(C)=O	1.2%	0.5%	-29.9%	0.5%	-27.8%	-1.5%
CC(=O)c1cccc(-n2c(=O)c3c4c(sc3n(CC(=O)c3ccc(Cl)cc3)c2=O)CN(C(C)=O)CC4)c1	-4.4%	·	-4.9%	2.0%	-0.7%	-1.8%
COc1ccccc1CNc1ncnc2c1c(-c1ccccc1)cn2-c1ccc(Br)cc1	-6.9%	·	?	5.2%	?	4.9%
COc1ccc(C(CC(=O)Nc2cc([N+](=O)[O-])ccc2OC)c2ccccc2)cc1 (stereo not drawn)	2.2%	1.8%	?	1.8%	16.4µM*	-10.7%
Cc1onc(-c2ccccc2)c1C(=O)N/N=C/c1c[nH]c2ccccc12	-8.8%	23.8µM*	?	-2.6%	-12.4%	3.2%
O=C(CSc1n[nH]c(-c2ccncc2)n1)Nc1ccccc1	-13.3%	-14.4%	-7.7%	9.2%	2.3%	17.8%
Cc1ccc(-c2c[n+](Cc3ccc(Cl)c(Cl)c3)c3n2CCC3)cc1	7.2%	-10.8%	0.517µM*	2.7%	0.581µM*	9.2%
CN1/C(=C\C(=O)c2cccc(S(=O)(=O)N3CCCCC3)c2)C(C)(C)c2ccccc21	-10.6%	-3.9%	?	-2.2%	?	-7.3%
CC(CNC(=O)C1CCN(C(=O)N2CCOc3ccc(Cl)cc32)CC1)c1ccccc1 (stereo not drawn)	-12.4%	·	16.4µM*	9.1%	?	6.0%
CCN(CC)c1ccc(NC(=O)c2cccnc2)c(C)c1	-6.2%	-4.7%	?	3.0%	?	13.4%
CCOC(=O)c1ccc(OC(=O)c2cn(-c3cccc(OC)c3)c(=O)c3ccccc23)cc1	-7.2%	·	?	2.2%	?	-0.5%
COC(=O)C(CC(=O)c1ccc(Br)cc1)n1ccnc1 (stereo not drawn)	-22.7%	·	1.26µM*	8.2%	1.41µM*	·
COc1ccc(OCC(=O)NCCC2=CCCCC2)c([N+](=O)[O-])c1	-2.7%	-4.8%	?	5.4%	?	-7.7%
CCOC(=O)NNc1ccc2nonc2c1[N+](=O)[O-]	-23.1%	8.44µM*	2.91µM*	·	6.51µM*	35.5µM*
CC(=O)c1cccc(-c2ccnc3c2CC(C(=O)Nc2cccc(Oc4ccccc4)c2)O3)c1 (stereo not drawn)	·	1.4%	?	·	?	·
COc1ccc(C(=O)NNC(=O)CSc2nnc(COc3ccccc3OC)n2C)cc1	-14.9%	-13.6%	-14.1%	0.0%	7.6%	-9.4%
COc1cnc(-c2ccccn2)nc1Sc1ccccc1Cl	-2.9%	-6.4%	1.03µM*	10.5%	1.46µM*	0.4%
O=C(c1ccccc1F)N1N=C(C(F)(F)F)CC1(O)c1ccccc1 (stereo not drawn)	·	-7.0%	?	·	?	·
CC(=O)OC[C@@H]1O[C@@H](O/N=C2/C[C@@H](O)[C@@H](O)[C@@H]3[C@H]4C(=O)N(c5ccc(F)cc5F)C(=O)[C@@H]4CC[C@H]23)[C@H](OC(C)=O)[C@H](OC(C)=O)[C@@H]1OC(C)=O	·	·	·	0.5%[21 µM]	·	·
SMILES	KAT2A inh	PLK1 PBD inh	TDP1 cell noCPT	TDP1 inh	DT40 TDP1 CPT	VDR inhibitor
COCCCNC(=O)C[C@@H]1C[C@@]2(C(=O)OC)CC(C)(C)CC=C2N(Cc2ccc3c(c2)OCO3)C1=O	·	1.6%	?	·	13.3%	·
COC(=O)c1ccc(NC(=O)CC2Nc3cc(C)c(C)cc3NC2=O)cc1 (stereo not drawn)	4.1%	·	?	·	?	-11.1%
CCOC(=O)N1CCN(C(=O)CSCC(=O)N=c2sc3ccccc3n2C)CC1	·	-9.9%	?	-1.0%	16.4µM*	8.5%
CCOC(=O)c1ccc(S(=O)(=O)N2CCN(C(=O)C3CSC4(C)CCC(=O)N34)CC2)cc1 (stereo not drawn)	4.0%	-6.9%	?	6.2%	-28.2%	5.4%
CCOc1cc(C(=O)N2CC(=O)Nc3ccc(C)cc3C2c2ccccc2)cc(OCC)c1OCC (stereo not drawn)	-12.0%	·	20.6µM*	2.9%	18.4µM*	-9.2%
COc1ccc(C(=O)NCCc2cn3ccccc3n2)cc1	2.2%	29.9µM*	14.6%	1.4%	-2.3%	?
Cc1ccc(-c2nc3cc(C)c(Br)c(C)n3c2Cc2cccc(F)c2)cc1	·	-2.3%	10.3µM*	·	7.31µM*	·
O=C(O)c1ccc(NC(=S)NC(NC(=O)c2ccco2)C(Cl)(Cl)Cl)cc1 (stereo not drawn)	-9.6%[0.501 µM]	-2.6%	8.0%	-3.6%	-0.4%	-1.1%
Cc1ccc2c(c1)-c1onc(C(=O)N3CCN(c4ccc(Cl)cc4)CC3)c1CO2	-10.9%	·	·	2.6%	·	1.4%
Cc1ccc(CNC(=O)c2ccc(N3CCC4(CC3)CC(c3cccc(Br)c3)=NO4)c([N+](=O)[O-])c2)cc1	-3.1%	-7.0%	?	0.1%	10.3µM*	-13.1%
Cc1cc(Cl)c2oc(C(=O)N3CCN(c4cccc(C)n4)CC3)c(C)c2c1	-8.2%	-27.5%	?	·	3.6%	?
CC(C)(C)OC(=O)[C@H](Cc1ccccc1)NC(=O)c1[nH]cnc1C(=O)N[C@@H](Cc1ccccc1)C(=O)OCc1ccccc1	-17.2%	-0.2%	23.1µM*	·	16.4µM*	-15.4%
O=C(O)c1cccc(N2C(=O)/C(=C/c3ccc(SCc4ccc(Cl)cc4)o3)SC2=S)c1	22.4µM*	?	?	·	20.6µM*	-29.8%
COC(=O)c1cccc(C(=O)N2CCc3c(cnc(C)c3CNC(=O)c3ccsc3)C2)c1	·	·	1.4%	·	-13.8%[9.04 µM]	·
CCc1ccccc1NC(=O)c1cn(C)c(=O)c2ccccc12	-3.2%	·	-9.4%	2.9%	-18.8%	-10.5%
Cc1ccc(S(=O)(=O)N2CCC(C(=O)NNC(=O)c3ccccc3O)CC2)cc1	5.1%	-4.2%	14.6µM*	·	?	-8.5%
COc1ccc([N+](=O)[O-])cc1NC(=O)CSc1ccccc1	-5.5%	?	?	2.0%	-19.5%	-12.9%

Screening data deposited in PubChem BioAssay by National Center for Advancing Translational Sciences (NCATS).
